Several values for one entry are separate records, joined by “and”; a condition that tells them apart may be missing. Identical values can stand only once. Hit rate of the full screen: of about 5,500 compounds, about 2,000 (36%) were called active. About 18% were inconclusive and are not listed. No stated cut-off is given here; in the data, active means normalized growth mostly below about 0.91 (no sharp cut-off); inconclusive means no clear call, values can overlap the other calls; inactive means mostly above about 0.92. Some of the results follow.
Experiment: chemical genetic growth profiling, strain panel (AID 1159580);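 further: tested at 20 µM; growth read once vehicle control cultures reached saturation at 30 °C; 1 = growth at the plate median or of vehicle wells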
Conditions: S. cerevisiae deletion strains, growth OD

Measured: normalized growth

CC(=O)OCC(=O)[C@@]12OC(C)(C)O[C@@H]1CC1C3C[C@H](F)C4=CC(=O)C=C[C@]4(C)[C@@]3(F)[C@@H](O)C[C@@]12C (some centres not stated)
inactive: locus YAL013W, strain DEP1, stronger effect = lower value 1 | locus YAL021C, strain ccr4, stronger effect = lower value 1.01 | locus YAL026C, strain drs2, stronger effect = lower value 1.02 | locus YAL030W, strain snc1, stronger effect = lower value 1.02 | locus YBL061C, strain skt5, stronger effect = lower value 1.03 | locus YBR009C, strain hhf1, stronger effect = lower value 1.01 | locus YBR021W, strain FUR4, stronger effect = lower value 0.996 | locus YBR023C, strain chs3, stronger effect = lower value 1.03 | locus YBR171W, strain sec66, stronger effect = lower value 1.03 | locus YBR229C, strain ROT2, stronger effect = lower value 1.01 | locus YBR231C, strain swc5, stronger effect = lower value 0.989 | locus YBR279W, strain paf1, stronger effect = lower value 1.03 | locus YCL011C, strain gbp2, stronger effect = lower value 1.04 | locus YCL016C, strain dcc1, stronger effect = lower value 1.03 | locus YCL029C, strain bik1, stronger effect = lower value 1.01 | locus YCL061C, strain MRC1, stronger effect = lower value 1.01 | locus YCL069W, strain vba3, stronger effect = lower value 1.02 | locus YCR088W, strain abp1, stronger effect = lower value 1.02 | locus YDL005C, strain med2, stronger effect = lower value 1.03 | locus YDL035C, strain GPR1, stronger effect = lower value 0.99 | locus YDL040C, strain nat1, stronger effect = lower value 1.02 | locus YDL074C, strain BRE1, stronger effect = lower value 1.01 | locus YDL101C, strain DUN1, stronger effect = lower value 1.01 | locus YDL134C, strain PPH21, stronger effect = lower value 0.99 | locus YDL185W, strain tfp1, stronger effect = lower value 1.02 | locus YDL192W, strain arf1, stronger effect = lower value 1.02 | locus YDR001C, strain nth1, stronger effect = lower value 1.02 | locus YDR069C, strain doa4, stronger effect = lower value 0.998 | locus YDR101C, strain arx1, stronger effect = lower value 0.965 | locus YDR137W, strain rgp1, stronger effect = lower value 1.03 | locus YDR150W, strain NUM1, stronger effect = lower value 1.01 | locus YDR159W, strain sac3, stronger effect = lower value 0.989 | locus YDR162C, strain NBP2, stronger effect = lower value 0.989 | locus YDR195W, strain ref2 0.999 | locus YDR297W, strain sur2, stronger effect = lower value 1.02 | locus YDR318W, strain mcm21, stronger effect = lower value 1.02 | locus YDR334W, strain swr1, stronger effect = lower value 1.02 | locus YDR335W, strain msn5, stronger effect = lower value 1.03 | locus YDR388W, stronger effect = lower value 1.01 | locus YDR392W, strain spt3, stronger effect = lower value 0.981 | locus YDR502C, strain sam2, stronger effect = lower value 1 | locus YEL003W, strain gim4, stronger effect = lower value 1.02 | locus YEL037C, strain rad23, stronger effect = lower value 1.02 | locus YEL061C, strain CIN8 (second series), stronger effect = lower value 1.02 | locus YEL061C, strain CIN8, stronger effect = lower value 1.01 | locus YER015W, strain faa2, stronger effect = lower value 1.02 | locus YER016W, strain bim1, stronger effect = lower value 1.01 | locus YER110C, stronger effect = lower value 1.02 | locus YER111C, strain swi4, stronger effect = lower value 1.04 | locus YER155C, strain BEM2 (second series), stronger effect = lower value 0.995 | locus YER155C, strain BEM2, stronger effect = lower value 1.01 | locus YER167W, strain BCK2, stronger effect = lower value 0.996 | locus YFR010W, strain ubp6, stronger effect = lower value 1.01 | locus YGL078C, strain dbp3, stronger effect = lower value 1.02 | locus YGL086W, strain mad1, stronger effect = lower value 0.992 | locus YGL167C, strain pmr1, stronger effect = lower value 1.02 | locus YGL173C, strain kem1, stronger effect = lower value 1.02 | locus YGL227W, strain vid30, stronger effect = lower value 1.03 | locus YGL240W, strain doc1, stronger effect = lower value 1.01 | locus YGL248W, strain PDE1, stronger effect = lower value 1.01 | locus YGL253W, strain hxk2, stronger effect = lower value 1.01 | locus YGR135W, strain pre9, stronger effect = lower value 1.07 | locus YGR252W, strain gcn5, stronger effect = lower value 1.1 | locus YHR013C, strain ard1, stronger effect = lower value 1.04 | locus YHR027C, strain rpn1, stronger effect = lower value 1.02 | locus YHR030C, strain SLT2, stronger effect = lower value 0.995 and 0.988 | locus YHR079C, strain IRE1 (second series), stronger effect = lower value 1.01 | locus YHR079C, strain IRE1, stronger effect = lower value 1 | locus YHR094C, strain hxt1, stronger effect = lower value 1.02 | locus YHR129C, strain ARP1, stronger effect = lower value 1.01 | locus YHR142W, strain chs7, stronger effect = lower value 1.04 | locus YHR200W, strain rpn10, stronger effect = lower value 1.01 | locus YIL066C, strain RNR3, stronger effect = lower value 1 | locus YIL073C, strain SPO22, stronger effect = lower value 1.02 | locus YIL125W, strain kgd1, stronger effect = lower value 1 | locus YIR030C, strain dcg1, stronger effect = lower value 1.03 | locus YJL092W, strain hpr5, stronger effect = lower value 1.03 | locus YJL095W, strain BCK1 (second series), stronger effect = lower value 1.02 | locus YJL095W, strain BCK1, stronger effect = lower value 1.03 and 0.999 | locus YJL115W, strain asf1, stronger effect = lower value 1.01 | locus YJL129C, strain trk1, stronger effect = lower value 1.03 | locus YJL134W, strain LCB3, stronger effect = lower value 1.01 | locus YJL154C, strain vps35, stronger effect = lower value 1.02 | locus YJL164C, strain tpk1, stronger effect = lower value 1.02 | locus YJL166W, strain qcr8, stronger effect = lower value 1.04 | locus YJL168C, strain set2, stronger effect = lower value 1.02 | locus YJL187C, strain SWE1 (second series), stronger effect = lower value 1.01 | locus YJL187C, strain SWE1, stronger effect = lower value 1.02 | locus YJR043C, strain POL32, stronger effect = lower value 0.999 | locus YJR066W, strain TOR1, stronger effect = lower value 0.937 | locus YJR075W, strain HOC1, stronger effect = lower value 1 | locus YKL009W, strain mrt4, stronger effect = lower value 1.01 | locus YKL068W, stronger effect = lower value 1.01 | locus YKL085W, strain MDH1 (second series), stronger effect = lower value 1.01 | locus YKL085W, strain MDH1, stronger effect = lower value 1.01 | locus YKL160W, strain elf1, stronger effect = lower value 1.05 | locus YKR001C, strain vps1, stronger effect = lower value 1 | locus YKR026C, strain gcn3, stronger effect = lower value 1.02 | locus YKR091W, strain srl3, stronger effect = lower value 1.02 | locus YLL001W, strain dnm1, stronger effect = lower value 1.03 | locus YLL026W, stronger effect = lower value 1.02 | locus YLL041C, strain sdh2, stronger effect = lower value 1.01 | locus YLR027C, strain aat2, stronger effect = lower value 1.01 | locus YLR039C, strain RIC1, stronger effect = lower value 1.06 | locus YLR058C, strain SHM2, stronger effect = lower value 1.01 | locus YLR102C, strain apc9, stronger effect = lower value 1.01 | locus YLR113W, strain HOG1, stronger effect = lower value 1.02 | locus YLR221C, strain rsa3, stronger effect = lower value 1.03 | locus YLR258W, strain gsy2, stronger effect = lower value 1.04 | locus YLR262C, strain YPT6 (second series), stronger effect = lower value 1.04 | locus YLR262C, strain YPT6, stronger effect = lower value 0.987 | locus YLR268W, strain sec22, stronger effect = lower value 1.01 | locus YLR320W, strain mms22, stronger effect = lower value 1.06 | locus YLR330W, strain CHS5, stronger effect = lower value 1.01 | locus YLR342W, strain FKS1 (second series), stronger effect = lower value 1.03 | locus YLR342W, strain FKS1, stronger effect = lower value 1.03 | locus YLR357W, strain rsc2, stronger effect = lower value 1.01 | locus YLR370C, strain arc18, stronger effect = lower value 1.03 | locus YLR371W, strain rom2, stronger effect = lower value 1.01 | locus YLR384C, strain iki3, stronger effect = lower value 1.03 | locus YLR418C, strain cdc73, stronger effect = lower value 1.03 | locus YML016C, strain PPZ1, stronger effect = lower value 1 | locus YML032C, strain rad52, stronger effect = lower value 0.996 | locus YML120C, strain ndi1, stronger effect = lower value 1.04 | locus YML124C, strain tub3, stronger effect = lower value 1.03 | locus YMR058W, strain fet3, stronger effect = lower value 1.01 | locus YMR078C, strain ctf18, stronger effect = lower value 1.01 | locus YMR125W, strain sto1, stronger effect = lower value 1.03 | locus YMR129W, stronger effect = lower value 1.02 | locus YMR205C, strain PFK2, stronger effect = lower value 1.05 | locus YMR223W, strain ubp8, stronger effect = lower value 1.05 | locus YMR231W, strain pep5, stronger effect = lower value 1.02 | locus YMR307W, strain GAS1, stronger effect = lower value 1.04 | locus YNL067W, strain RPL9B, stronger effect = lower value 0.995 | locus YNL071W, strain lat1, stronger effect = lower value 1.03 | locus YNL153C, strain GIM3, stronger effect = lower value 1.01 | locus YNL183C, strain NPR1, stronger effect = lower value 0.945 | locus YNL209W, strain ssb2, stronger effect = lower value 1.03 | locus YNL233W, strain BNI4, stronger effect = lower value 1.01 | locus YNL248C, strain rpa49, stronger effect = lower value 1.02 | locus YNL250W, strain rad50, stronger effect = lower value 1.03 | locus YNL271C, strain bni1, stronger effect = lower value 1.04 | locus YNL298W, strain CLA4, stronger effect = lower value 1.04 | locus YNL307C, strain MCK1, stronger effect = lower value 1.02 | locus YNL322C, strain KRE1 (second series), stronger effect = lower value 1.04 | locus YNR049C, strain mso1, stronger effect = lower value 1.02 | locus YNR052C, strain pop2, stronger effect = lower value 1.01 | locus YOL006C, strain TOP1, stronger effect = lower value 1.03 | locus YOL012C, strain htz1 2.14 | locus YOL147C, strain pex11, stronger effect = lower value 1.02 | locus YOR001W, strain rrp6, stronger effect = lower value 1 | locus YOR061W, strain CKA2, stronger effect = lower value 1.01 | locus YOR069W, strain VPS5, stronger effect = lower value 1.01 | locus YOR070C, strain gyp1, stronger effect = lower value 1.03 | locus YOR080W, strain dia2, stronger effect = lower value 1.02 | locus YOR083W, strain WHI5, stronger effect = lower value 1.04 | locus YOR106W, strain vam3, stronger effect = lower value 1.05 | locus YOR136W, strain idh2, stronger effect = lower value 1.01 | locus YOR144C, strain elg1, stronger effect = lower value 1 | locus YOR184W, strain ser1, stronger effect = lower value 1.01 | locus YOR231W, strain MKK1, stronger effect = lower value 0.999 | locus YOR265W, strain rbl2, stronger effect = lower value 1.02 | locus YOR270C, strain vph1, stronger effect = lower value 1.03 | locus YOR290C, strain snf2, stronger effect = lower value 0.982 | locus YOR316C, strain cot1, stronger effect = lower value 1.01 | locus YPL051W, strain arl3, stronger effect = lower value 1.02 | locus YPL055C, strain LGE1, stronger effect = lower value 1.01 | locus YPL078C, strain atp4, stronger effect = lower value 1.04 | locus YPL106C, strain sse1, stronger effect = lower value 1 | locus YPL240C, strain hsp82, stronger effect = lower value 1.01 | locus YPL241C, strain CIN2, stronger effect = lower value 0.999 | locus YPL256C, strain CLN2, stronger effect = lower value 0.974 | locus YPR119W, strain clb2, stronger effect = lower value 1.01 | locus YPR141C, strain kar3, stronger effect = lower value 1.02 | locus YPR163C, strain tif3, stronger effect = lower value 1.02 | locus YPR167C, strain met16, stronger effect = lower value 1.02 | strain wtn01, stronger effect = lower value 1.02

From PubChem BioAssay AID1159580 (chemical genetic matrix, 2015)
